The nature of assay [1]: qHTS profiling for inhibitors of Plasmodium falciparum (3D7) proliferation (AID 743322).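 Further: infected erythrocytes exposed to compound for 72 h before lysis; 100% = DMSO vehicle wells and 0% = 0.29 µM artemisinin.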 The note with it: P. falciparum 3D7 proliferation; at 28.7 µM (top of the series). The method in brief: (§1)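 Parasite DNA was quantified by SYBR Green I fluorescence (ex 485, em 535 nm) after overnight lysis in saponin/Triton buffer at room temperature. Cultures at 0.3% parasitemia and 2.5% hematocrit were first exposed to compound for 72 h at 37 C; signals were normalised to artemisinin (0.29 uM) and vehicle wells.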
A general note: Quantitative high-throughput screening tests each substance at several concentrations.

Assay [2] is described as follows: qHTS profiling for inhibitors of Plasmodium falciparum (DD2) proliferation (AID 743323). The note with it: lower = more inhibition; at 28.7 µM (top of the series). The method in brief:
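Parasite proliferation measured via DNA-dye fluorescence, as uninfected erythrocytes lack DNA. Cultures at 0.3% parasitemia and 2.5% hematocrit incubated 72 h with compound; signal scaled between vehicle and 0.29 uM artemisinin wells.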

Assay [3] in a line: qHTS profiling for inhibitors of Plasmodium falciparum (HB3) proliferation (AID 743324).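 Further: 100% = DMSO vehicle wells and 0% = artemisinin-treated control wells.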 The note with it: Plasmodium falciparum HB3 blood-stage proliferation; at 28.7 µM (top of the series). The method in brief:
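SYBR Green fluorescence (485 ex/535 em) of lysed cultures, incubated overnight at room temperature in the dark, quantifies parasite DNA. Infected erythrocytes at 0.3% parasitemia and 2.5% hematocrit were exposed 72 h; values normalized to DMSO and 0.29 uM artemisinin controls.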

Assay [4] is described as follows: qHTS profiling of the MIPE4 collection as inhibitors of Plasmodium falciparum (3D7) proliferation (AID 743344).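 Further: scaled between DMSO vehicle wells and 0.29 µM artemisinin as full inhibition.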 The note with it: P. falciparum 3D7 in erythrocytes, SYBR Green DNA fluorescence, 72 h; at 28.5 µM (top of the series) unless noted. The method in brief: as §1
Assay [5] is described as follows: qHTS profiling of the MIPE4 collection as inhibitors of Plasmodium falciparum (DD2) proliferation (AID 743345). The note with it: P. falciparum Dd2 in erythrocytes, SYBR Green DNA, 72 h; at 28.5 µM (top of the series) unless noted. The method in brief: as §1
Assay [6] can be described thus: qHTS profiling of the MIPE4 collection as inhibitors of Plasmodium falciparum (DD2) proliferation (Rep 2) (AID 743346). The note with it: P. falciparum Dd2 in erythrocytes, SYBR Green DNA, 72 h; at 28.5 µM (top of the series) unless noted. The method in brief: as §1
A short description of assay [7]: High-throughput drug toxicity screening in the BPDCN cell line Gen2.2 (AID 1224824).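 Further: cells exposed to compounds for 48 h before reading.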 The note with it: Gen2.2 BPDCN cells; at 45.8 µM (top of the series) unless noted. The method in brief: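 Seed 500 exponentially growing Gen2.2 cells/well; add compounds by pin tool; incubate 48 h, 37 °C, 5% CO2; add CellTiter-Glo, 15 min RT; read luminescence. % activity vs DMSO (100%) and bortezomib (0%).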

A short description of assay [8]: High-throughput drug toxicity screening in the BPDCN cell line Cal-1 (AID 1224825). The note with it: Cal-1 BPDCN cell viability, qHTS; at 45.8 µM (top of the series) unless noted. The method in brief: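 CellTiter-Glo luminescence after 48 h compound exposure; percent activity scaled with DMSO as 100% and bortezomib (9.2 uM final) as 0%. Cal-1 cells seeded at 500/well in RPMI, 10% FBS, no phenol red.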

Assay [9] is described as follows: qHTS profiling of the MIPE4 collection as inhibitors of Plasmodium falciparum (HB3) proliferation (AID 743347).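 Further: plate controls were DMSO vehicle wells for no effect and artemisinin wells for full effect.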 The note with it: P. falciparum HB3 in erythrocytes, SYBR Green DNA, 72 h; at 28.5 µM (top of the series) unless noted. The method in brief:
as §1

As for `Cc1[nH]c2ccccc2c1CCNCc1ccc(C=CC(=O)NO)cc1`, the remaining parasite growth % (stronger effect = lower value) in assay [1] was -0.764%. In addition, the activity, percent of control in assay [2] was -0.223%. Besides, the remaining proliferation (% of control), lower = more inhibition in assay [3] is -0.887%. Further, in [4], the parasite growth, % of DMSO control came to 4.38%. Also, the parasite growth remaining, % of DMSO control (lower = more inhibition) in [5] turned out to be 7.14%. Moreover, the parasite growth, % of control (lower = inhibition) in assay [6] was found to be 6.72%. The cell viability, % of control (lower = more cytotoxic) in assay [7] was found to be 7.87%. Also, in assay [8], the viability (% of control) is 7.62%.

On to `CC(C)[C@H](C(=O)Nc1ccc(C(=O)NO)cc1)c1ccccc1`, for which the remaining parasite growth % (stronger effect = lower value) in assay [1] was -0.0537%. For the same molecule, in assay [2], the activity, percent of control stood at 0.199%. Moreover, the remaining proliferation (% of control), lower = more inhibition in assay [3] was 0.544%. In assay [4], this molecule came in with a parasite growth, % of DMSO control of 5.04%. In assay [5], the parasite growth remaining, % of DMSO control (lower = more inhibition) is 6.95%. Further, in [6], the parasite growth, % of control (lower = inhibition) stood at 12.7%. Besides, in assay [7], the cell viability, % of control (lower = more cytotoxic) amounted to 13.6%. In assay [8], this molecule showed a viability (% of control) of 6.36%.

Regarding `Nc1nccc(Oc2ccc(NC(=O)c3c[nH]cc(-c4ccc(F)cc4)c3=O)cc2F)c1Cl`, the remaining parasite growth % (stronger effect = lower value) in assay [1] came to 7.57%. Further, the activity, percent of control in [2] amounted to 18.6%. Moreover, the remaining proliferation (% of control), lower = more inhibition in assay [3] was 1.21%. The molecule further showed a parasite growth, % of DMSO control in assay [4] of 4.72%. Further, the parasite growth, % of control (lower = inhibition) in assay [6] was found to be 8.39%. In assay [9], this molecule returned a growth, % of control of 6.32%. In assay [7], the cell viability, % of control (lower = more cytotoxic) amounted to 7.66%. In assay [8], this molecule returned a viability (% of control) of 5.21%.

On to `O=C(C=Cc1c(C(=O)O)[nH]c2cc(Cl)cc(Cl)c12)Nc1ccccc1`, for which, in assay [1], the remaining parasite growth % (stronger effect = lower value) amounted to 118%. The activity, percent of control in assay [2] stood at 103%. The parasite growth, % of DMSO control in assay [4] stood at 157%. The parasite growth remaining, % of DMSO control (lower = more inhibition) in assay [5] was determined as 107%. Further, the parasite growth, % of control (lower = inhibition) in assay [6] was found to be 159%. Further, in [7], the cell viability, % of control (lower = more cytotoxic) was 115%. In assay [8], this molecule returned a viability (% of control) of 98.9%.

In the case of `C=CC(=O)Nc1cc2c(Nc3ccc(F)c(Cl)c3)ncnc2cc1C#CC(C)(C)N1CCN(C)CC1`, in assay [1], the remaining parasite growth % (stronger effect = lower value) is -1.21%. For the same molecule, in assay [2], the activity, percent of control is -0.164%. In [4], this molecule had a parasite growth, % of DMSO control of 9.4%. Also, the parasite growth remaining, % of DMSO control (lower = more inhibition) in [5] was determined as 8.69%. For the same molecule, the parasite growth, % of control (lower = inhibition) in assay [6] stood at 18%. Moreover, in assay [7], the cell viability, % of control (lower = more cytotoxic) turned out to be 6.93%. For the same molecule, the viability (% of control) in [8] stood at 1.87%.

Consider `CNC(=O)c1cc(Oc2ccc(NC(=O)Nc3cc(C(C)(C)C)nn3-c3ccc4ncccc4c3)c(F)c2)ccn1`, for which the remaining parasite growth % (stronger effect = lower value) in assay [1] came to 26.7%. In assay [2], the activity, percent of control was found to be 73.3%. Moreover, in [3], the remaining proliferation (% of control), lower = more inhibition turned out to be 24.1%. The molecule further displayed a parasite growth, % of DMSO control in [4] of 5.7%. For the same molecule, the parasite growth remaining, % of DMSO control (lower = more inhibition) in assay [5] came to 15.5%. The growth, % of control in assay [9] came to 9.48%. Also, in [7], the cell viability, % of control (lower = more cytotoxic) was 5.59%. In assay [8], this molecule gave a viability (% of control) of 7%.

`CC(=O)Nc1sc2c(c1-c1nc3ccccc3s1)CNC2`: the remaining parasite growth % (stronger effect = lower value) in assay [1] turned out to be 100%. The activity, percent of control in [2] came out at 96.7%. In addition, in assay [3], the remaining proliferation (% of control), lower = more inhibition was 74.7%. The parasite growth, % of DMSO control in [4] was found to be 20.4%. Besides, the parasite growth, % of control (lower = inhibition) in [6] is 24%. The growth, % of control in assay [9] turned out to be 10.8%. The cell viability, % of control (lower = more cytotoxic) in assay [7] stood at 8.36%. This molecule also registered a viability (% of control) in assay [8] of 4.86%.

As to `COc1cc2c(Nc3ccc(NC(=O)c4ccccc4)cc3)ncnc2cc1OCCCN1CCOCC1`, in assay [1], the remaining parasite growth % (stronger effect = lower value) turned out to be 2.34%. Moreover, the activity, percent of control in assay [2] was found to be 15.5%. In addition, the remaining proliferation (% of control), lower = more inhibition in assay [3] was 3.78%. Further, the parasite growth, % of DMSO control in assay [4] turned out to be 10.3%. In assay [5], the parasite growth remaining, % of DMSO control (lower = more inhibition) was 21.6%. Besides, the parasite growth, % of control (lower = inhibition) in assay [6] turned out to be 30%. In assay [9], this molecule showed a growth, % of control of 8.34%. In addition, the cell viability, % of control (lower = more cytotoxic) in [7] came to 4.68%. The molecule further came in with a viability (% of control) in assay [8] of 2.4%.

In the case of `O=C(c1ccc(Nc2nccc(-c3cc4ccccc4s3)n2)cc1)N1CCC(N2CCCC2)CC1`, the remaining parasite growth % (stronger effect = lower value) in assay [1] was -2.23%. The activity, percent of control in assay [2] is -0.895%. Besides, the parasite growth, % of DMSO control in assay [4] turned out to be 4.58%. Moreover, the parasite growth remaining, % of DMSO control (lower = more inhibition) in assay [5] amounted to 6.27%. Besides, the parasite growth, % of control (lower = inhibition) in [6] came out at 18.7%. Also, the growth, % of control in assay [9] is 4.99%. Also, the cell viability, % of control (lower = more cytotoxic) in assay [7] was found to be 11.5%. The same molecule showed a viability (% of control) in assay [8] of 3.16%.

For the molecule `Cc1ccc(C(N)=O)cc1Nc1nccc(-c2cn(C(C)C)c3cnccc23)n1`, the remaining parasite growth % (stronger effect = lower value) in assay [1] is -1.17%. In addition, the activity, percent of control in assay [2] was determined as 0.145%. Moreover, the remaining proliferation (% of control), lower = more inhibition in assay [3] was -1.54%. The parasite growth remaining, % of DMSO control (lower = more inhibition) in [5] turned out to be 6.53%. Besides, in assay [7], the cell viability, % of control (lower = more cytotoxic) is 4.31%. This molecule also displayed a viability (% of control) in [8] of 3.01%.

Turning to `C[C@@]12O[C@@H](C[C@]1(O)CO)n1c3ccccc3c3c4c(c5c6ccccc6n2c5c31)CNC4=O`, the remaining parasite growth % (stronger effect = lower value) in [1] was -0.0626%. Moreover, in assay [2], the activity, percent of control came out at 0.326%. In addition, in [3], the remaining proliferation (% of control), lower = more inhibition worked out at 0.698%. In assay [4], this molecule yielded a parasite growth, % of DMSO control of 6.66%. Further, the parasite growth remaining, % of DMSO control (lower = more inhibition) in [5] is 6.07%. In addition, the growth, % of control in assay [9] was found to be 9.72%. In addition, in [7], the cell viability, % of control (lower = more cytotoxic) was determined as 9.33%. Also, in assay [8], the viability (% of control) turned out to be 5.8%.

These data come from PubChem BioAssay (NCATS).
